Test results from PubChem BioAssay (Tox21).
Inconclusive results are not listed. The source made the active and inactive calls. Unless noted, the call rests on the fitted dose curve; in most records, active means well fitted curve in the direction sought with a large enough effect in the repeat runs; inconclusive means weak or mixed curves; inactive means no such curve, though single readings can be large; an effect the other way counts as inactive or inconclusive.

Assays:
[1] = A CellTox Green Cytotoxicity Assay to monitor cytotoxicity in HepG2 cells - 0 hour (AID 1224882); further: nearly all actives have a fitted effect of over 35% in size
Procedure, shortened: (§1)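 First, HepG2 cells (600/well) mixed with reagent were plated; second, after 5 h at 37 C they received compounds via pintool; third, fluorescence was measured at 0 h through 40 h at 8 h intervals.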

[2] = A CellTox Green Cytotoxicity Assay to monitor cytotoxicity in HepG2 cells - 32 hour (AID 1224883); further: nearly all actives have a fitted effect of over 50% in size; further: potency means the concentration at half of the fitted maximal effect
Procedure, shortened: as §1

[3] = qHTS RealTime-Glo MT Cell Viability Assay in HepG2 cells - 16 hour (AID 1224885); further: nearly all actives have a fitted effect of over 50% in size; further: potency means the concentration at half of the fitted maximal effect
Procedure, shortened: (§2)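 Cells + NanoLuc/prosubstrate dispensed (600 cells/well) → 5 h at 37 C/5% CO2 → compounds in DMSO transferred → 40 h incubation at 37 C, luminescence read at 0, 8, 16, 24, 32, 40 h.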

[4] = qHTS RealTime-Glo MT Cell Viability Assay in HEK293 cells - 24 hour (AID 1224886); further: top concentration of the series differs between compounds; nearly all actives have a fitted effect of over 50% in size
Procedure, shortened: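 Tox21 10K qHTS, HEK293, 600 cells/well, RealTime-Glo reagent co-dispensed with cells; 5 h preincubation, compound by pintool, 37 C, luminescence at 0–40 h.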

[5] = qHTS RealTime-Glo MT Cell Viability Assay in HEK293 cells - 8 hour (AID 1224887); further: nearly all actives have a fitted effect of over 50% in size; further: potency means the concentration at half of the fitted maximal effect; on activity change, negative = cytotoxicity: top concentration of the series differs between compounds
Procedure, shortened: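 600 HEK293 cells per well, dispensed already mixed with RealTime-Glo MT reagents. Compound dosing came 5 h later. The same wells were read for luminescence at 0, 8, 16, 24, 32 and 40 h of exposure at 37 C.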

[6] = A CellTox Green Cytotoxicity Assay to monitor cytotoxicity in HEK293 cells - 16 hour (AID 1224888); further: nearly all actives have a fitted effect of over 35% in size; further: potency means the concentration at half of the fitted maximal effect
Procedure, shortened: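 Dead-cell fluorescence measured kinetically: asymmetric cyanine dye, HEK293, 600 cells/well, 5 h settle, 23 nL cpd/DMSO, 37 C, reads 0–40 h every 8 h.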

[7] = qHTS RealTime-Glo MT Cell Viability Assay in HepG2 cells - 0 hour (AID 1224889); further: nearly all actives have a fitted effect of over 50% in size; further: potency means the concentration at half of the fitted maximal effect
Procedure, shortened: as §2

[8] = qHTS assay to identify small molecule antagonists of the estrogen receptor alpha (ER-alpha) signaling pathway using the BG1 cell line in the presence of 0.1 nM 17-beta-estradiol - cell viability counter screen (AID 1259241); further: nearly all actives have a fitted effect of over 40% in size
Procedure, shortened: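 VM7Luc4E2, 4,000 cells/well, phenol red-free medium + 10% charcoal-stripped FBS; 24 hr plating; cpd + 0.1 nM E2 final, 22 hr 37C/5% CO2; CellTiter-Fluor 30 min, fluorescence.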

[9] = qHTS assay to identify small molecule antagonists of the androgen receptor (AR) signaling pathway using the MDA cell line in the presence of 0.5 nM R1881 - cell viability counter screen (AID 1259242); further: nearly all actives have a fitted effect of over 45% in size
Procedure, shortened: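 qHTS format. MDA-kb2 (MMTV-luc, AR/GR responsive) + cpd + 0.5 nM R1881 final, 16 hr 37C/0% CO2 → CellTiter-Fluor 30 min → fluorescence intensity.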

[10] = qHTS assay to identify small molecule HDAC inhibitors (AID 1259364); further: potency means the concentration at half of the fitted maximal effect;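 further: wild-type HCT-116 cells with endogenous class I/II HDAC activity; nearly all actives have a fitted effect of over 45% in size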; on activity change, negative = inhibition: top concentration of the series differs between compounds
Procedure, shortened: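 Quantitative high-throughput format: overnight-seeded HCT-116 cells got compounds for 2 hr at 37C; HDAC-Glo I/II reagent added, 30 min RT, luminescence measured.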

[11] = qHTS assay to identify small molecule HDAC inhibitors - cell viability counter screen (AID 1259365)
Procedure, shortened: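 Luminescence from CellTiter-Glo, developed 30min at room temperature, reports viability of wild-type HCT-116 cells treated 2hr with compounds at 37 C and 5% CO2 after overnight plating.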

[12] = qHTS assay to identify small molecule agonists of the sonic hedgehog signaling (Shh) pathway - cell viability counter screen (AID 1259366); further: nearly all actives have a fitted effect of over 50% in size
Procedure, shortened: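 Cytotoxicity counter screen run in the same wells as the Shh reporter assay. NIH/3T3 cells carrying a Gli1 response element–driven luciferase were treated with DMSO-dissolved compounds for 24hr, and live-cell protease activity was measured with CellTiter-Fluor.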

[13] = qHTS assay to identify small molecule antagonists of the sonic hedgehog signaling (Shh) pathway - cell viability counter screen (AID 1259367); further: nearly all actives have a fitted effect of over 55% in size
Procedure, shortened: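 Cytotoxicity was assessed in parallel with Shh reporter activity by measuring live-cell protease fluorescence (CellTiter-Fluor) in NIH/3T3 cells stably carrying Gli1-Luc, treated with compound under conditioned medium stimulation for 23 hr plus 1 hr reagent incubation.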

[14] = qHTS assay to identify small molecule agonists of the sonic hedgehog signaling (Shh) pathway (AID 1259368; calls by dose curve;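 further: NIH/3T3-derived 3T3Gli1-Luc cells carrying a stable Gli1-driven firefly luciferase reporter; series mostly up to about 92 µM; nearly all actives have a fitted effect of over 15% in size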)
Procedure, shortened: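 Quantitative high-throughput format using a Gli1-driven firefly luciferase reporter line derived from NIH/3T3 cells. After a 24 hr compound treatment at 37 C and 5% CO2, luminescence reported Gli1 response element activity.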

[15] = qHTS assay to identify small molecule antagonists of the sonic hedgehog signaling (Shh) pathway (AID 1259369; calls by dose curve; further: nearly all actives have a fitted effect of over 45% in size)
Procedure, shortened: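 Stable Gli1-Luc reporter NIH/3T3 clone; quantitative HTS in stimulated mode with conditioned medium. Luminescence measured after 24hr compound treatment at 37 C.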

[16] = A CellTox Green Cytotoxicity Assay to monitor cytotoxicity in HepG2 cells - 8 hour (AID 1224890); further: nearly all actives have a fitted effect of over 45% in size; further: potency means the concentration at half of the fitted maximal effect
Procedure, shortened: as §1

[17] = molecular target: Estrogen receptor (Homo sapiens) (UniProt P03372); assay: qHTS assay to identify small molecule antagonists of the estrogen receptor alpha (ER-alpha) signaling pathway using the BG1 cell line in the presence of 0.1 nM 17-beta-estradiol (AID 1259244); further: nearly all actives have a fitted effect of over 50% in size
Chain of Estrogen receptor (Homo sapiens) (P03372 whole entry, looked up): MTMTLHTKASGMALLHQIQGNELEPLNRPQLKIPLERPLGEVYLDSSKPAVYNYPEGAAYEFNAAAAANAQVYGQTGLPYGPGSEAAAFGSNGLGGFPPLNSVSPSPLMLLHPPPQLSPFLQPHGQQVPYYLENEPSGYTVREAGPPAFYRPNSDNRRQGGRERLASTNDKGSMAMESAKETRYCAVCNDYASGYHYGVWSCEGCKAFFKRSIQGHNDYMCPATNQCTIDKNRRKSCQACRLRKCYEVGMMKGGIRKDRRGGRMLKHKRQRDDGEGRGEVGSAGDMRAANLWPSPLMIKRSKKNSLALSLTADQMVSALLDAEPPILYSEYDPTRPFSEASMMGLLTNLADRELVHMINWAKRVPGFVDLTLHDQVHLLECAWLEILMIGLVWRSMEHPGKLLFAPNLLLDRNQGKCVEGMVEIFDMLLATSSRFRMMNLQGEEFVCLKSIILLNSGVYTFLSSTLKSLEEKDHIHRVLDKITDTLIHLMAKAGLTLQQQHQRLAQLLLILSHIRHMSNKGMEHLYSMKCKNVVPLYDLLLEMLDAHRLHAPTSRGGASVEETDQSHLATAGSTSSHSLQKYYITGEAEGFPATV
Procedure, shortened: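 Reporter is a stably transfected luciferase under four estrogen responsive elements in VM7Luc4E2 cells expressing native full-length ER-alpha; inhibition of 0.1 nM (final) 17beta-estradiol-driven signal over 22 h is read by luminescence.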

[18] = qHTS assay to identify small molecule phospholipidosis (PLD) inducers (AID 1259344; active means well fitted curve in the direction sought with a large enough effect; an effect the other way counts as inactive or inconclusive; further: potency means the concentration at half of the fitted maximal effect)
Procedure, shortened: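 Cells (HepG2, 900 per well) attach for 4 h, receive LipidTOX Red and compound together, incubate 24 h at 37 C, are fixed 30 min with paraformaldehyde/Hoechst, then imaged at one site per well.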

[19] = molecular target: Androgen receptor (Homo sapiens) (UniProt P10275); assay: qHTS assay to identify small molecule antagonists of the androgen receptor (AR) signaling pathway using the MDA cell line in the presence of 0.5 nM R1881 (AID 1259243); further: nearly all actives have a fitted effect of over 50% in size; further: potency means the concentration at half of the fitted maximal effect
Chain of Androgen receptor (Homo sapiens) (P10275 whole entry, looked up): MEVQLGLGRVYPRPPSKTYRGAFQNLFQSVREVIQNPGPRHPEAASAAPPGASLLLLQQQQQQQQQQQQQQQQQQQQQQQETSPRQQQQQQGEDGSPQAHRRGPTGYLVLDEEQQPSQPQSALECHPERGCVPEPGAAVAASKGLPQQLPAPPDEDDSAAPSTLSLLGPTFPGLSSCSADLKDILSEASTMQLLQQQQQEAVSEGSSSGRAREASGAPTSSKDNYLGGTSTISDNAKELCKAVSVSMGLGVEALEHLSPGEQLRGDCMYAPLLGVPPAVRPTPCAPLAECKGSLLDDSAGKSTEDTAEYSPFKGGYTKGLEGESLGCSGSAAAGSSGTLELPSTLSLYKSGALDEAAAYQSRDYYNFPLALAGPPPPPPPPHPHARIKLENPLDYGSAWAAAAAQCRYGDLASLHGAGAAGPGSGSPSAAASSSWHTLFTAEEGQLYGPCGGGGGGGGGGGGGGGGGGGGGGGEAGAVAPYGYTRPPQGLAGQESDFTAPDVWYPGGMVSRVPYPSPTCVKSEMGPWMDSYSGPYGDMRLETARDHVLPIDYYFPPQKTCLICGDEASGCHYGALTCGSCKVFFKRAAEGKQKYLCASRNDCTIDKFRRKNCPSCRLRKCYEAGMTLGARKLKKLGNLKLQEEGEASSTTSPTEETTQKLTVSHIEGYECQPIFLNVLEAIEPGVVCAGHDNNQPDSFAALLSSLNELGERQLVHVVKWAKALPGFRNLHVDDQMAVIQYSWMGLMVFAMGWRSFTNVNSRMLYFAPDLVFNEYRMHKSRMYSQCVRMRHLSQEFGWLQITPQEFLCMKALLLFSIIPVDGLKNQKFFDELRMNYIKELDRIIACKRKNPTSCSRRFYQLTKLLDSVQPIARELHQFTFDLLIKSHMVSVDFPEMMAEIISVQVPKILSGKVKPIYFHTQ
Procedure, shortened: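 Antagonist mode quantitative HTS in MDA-kb2 MMTV-luciferase cells, agonist R1881 at 0.5 nM final, 16 hr exposure at 37C and 0% CO2, luminescent detection.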
On the % scale 0 is the no-effect control and ±100 the full control effect.

C=CCOC(=O)CCC1CCCCC1
inactive: Potency [1] | Potency [2] | Potency [3] | Potency [4] | Potency [5] | Potency [6] | Potency [7] | Potency [8] | Potency [9] | Potency [10] | Potency [11] | Potency [12] | Potency [13] | outcome [14] | Potency [15]

O=C1c2ccccc2S(=O)(=O)N1CCCCN1CCN(c2ncccn2)CC1
inactive: Potency [1] | Potency [2] | Potency [3] | Potency [5] | Potency [6] | Potency [7] | Potency [16] | Potency [9] | Potency [17] | Potency [18] | Potency [10] | Potency [11] | Potency [12] | Potency [13] | outcome [14] | Potency [15]

CN(C)c1ccc(/C=C/c2ccc([N+](=O)[O-])cc2)cc1
active: Potency [10] 0.872 µM
inactive: cytotoxicity [1] 4.44% [at 6.97 µM] | cytotoxicity increase [2] 16% [at 6.97 µM] | activity change, negative = cytotoxic [3] -7.1% [at 6.97 µM] | activity change, negative = cytotoxicity [4] -4.06% [at 6.97 µM] | activity change, negative = cytotoxicity [7] -8.4% [at 6.97 µM] | cytotoxicity increase [16] 23.9% [at 6.97 µM] | activity change, negative = cytotoxicity [8] 7.98% [at 8.39 µM] | viability change, negative = cytotoxic [9] 4% [at 8.39 µM] | activity change, negative = cytotoxicity [11] -0.457% [at 8.39 µM] | viability change, negative = cytotoxic [13] 8.12% [at 8.39 µM] | activity change [14] 7.46% [at 8.39 µM] | activity change, negative = inhibition [15] 48% [at 8.39 µM]

CCOC(=O)COC(=O)c1cc(Oc2ccc(C(F)(F)F)cc2Cl)ccc1[N+](=O)[O-]
active: Potency [5] 49 µM
inactive: Potency [1] | Potency [2] | Potency [3] | Potency [6] | Potency [7] | Potency [16] | Potency [9] | Potency [10] | Potency [12] | Potency [13] | outcome [14]

Cc1c(N)cccc1[N+](=O)[O-]
inactive: Potency [1] | Potency [2] | Potency [3] | Potency [4] | Potency [5] | Potency [6] | Potency [7] | Potency [16] | Potency [8] | Potency [9] | Potency [17] | Potency [10] | Potency [11] | Potency [12] | Potency [13] | outcome [14] | Potency [15]

CC1=CC=C(C(C)C)CC1
inactive: Potency [1] | Potency [2] | Potency [3] | Potency [4] | Potency [5] | Potency [7] | Potency [16] | Potency [8] | Potency [9] | Potency [17] | Potency [10] | Potency [11] | outcome [14] | Potency [15]

O=C1CCC(=O)O1
inactive: Potency [1] | Potency [2] | Potency [3] | Potency [5] | Potency [6] | Potency [7] | Potency [8] | Potency [9] | Potency [17] | Potency [10] | Potency [11] | Potency [12] | Potency [13] | outcome [14] | Potency [15]

CN1CCC(=C2c3ccccc3Sc3ccccc32)CC1
inactive: Potency [1] | Potency [4] | Potency [5] | Potency [6] | Potency [16] | Potency [8] | Potency [9] | Potency [17] | Potency [10] | Potency [11] | Potency [12] | Potency [13] | outcome [14]
active: Potency [2] 23.9 µM | Potency [19] 23.7 µM | Potency [18] 10 µM

CCO[Si](CCCCl)(OCC)OCC
inactive: Potency [1] | Potency [2] | Potency [3] | Potency [4] | Potency [5] | Potency [7] | Potency [16] | Potency [9] | Potency [17] | Potency [10] | Potency [11] | Potency [12] | Potency [13] | outcome [14] | Potency [15]

CC(C)(C)OCC1CO1 (configuration not stated)
inactive: Potency [1] | Potency [2] | Potency [3] | Potency [4] | Potency [5] | Potency [6] | Potency [7] | Potency [16] | Potency [8] | Potency [9] | Potency [10] | Potency [11] | Potency [12] | Potency [13] | outcome [14]

CCCCC
inactive: Potency [1] | Potency [2] | Potency [3] | Potency [4] | Potency [5] | Potency [7] | Potency [16] | Potency [9] | Potency [18] | Potency [11] | Potency [12] | outcome [14]
active: Potency [10] 1.69 µM

Nc1c(CC(=O)O)cccc1C(=O)c1ccc(Br)cc1
inactive: Potency [1] | Potency [2] | Potency [3] | Potency [4] | Potency [5] | Potency [6] | Potency [7] | Potency [16] | Potency [9] | Potency [17] | Potency [18] | Potency [10] | Potency [11] | Potency [12] | Potency [13] | outcome [14] | Potency [15]

O=CC1CC=CCC1 (configuration not stated)
inactive: Potency [1] | Potency [2] | Potency [3] | Potency [4] | Potency [6] | Potency [7] | Potency [16] | Potency [8] | Potency [9] | Potency [19] | Potency [17] | Potency [10] | Potency [11] | outcome [14] | Potency [15]

Cc1ccc(C(=O)Oc2ccc(C(O)CNC(C)(C)C)cc2OC(=O)c2ccc(C)cc2)cc1 (configuration not stated)
inactive: Potency [1] | Potency [7] | Potency [8] | Potency [9] | Potency [17] | Potency [10] | Potency [13] | outcome [14] | Potency [15]
active: Potency [2] 19 µM | Potency [3] 21.3 µM | Potency [6] 26.8 µM | Potency [16] 23.9 µM

C[C@@H]1C[C@H]2O[C@@]3(O[C@@H]2C(C)(C)O)[C@H](O)[C@@]2(C)[C@@H]4CC[C@H]5C(C)(C)[C@@H](O[C@@H]6OC[C@@H](O)[C@H](O)[C@H]6O)CC[C@@]56C[C@@]46CC[C@]2(C)[C@@H]13
inactive: Potency [1] | Potency [2] | Potency [3] | Potency [4] | Potency [5] | Potency [6] | Potency [8] | Potency [9] | Potency [19] | Potency [17] | Potency [10] | Potency [11] | Potency [12] | Potency [13] | outcome [14]
active: Potency [7] 2.16 µM
